Experimental data taken from PubChem BioAssay AID1020 (Sanford-Burnham Center for Chemical Genomics, 2008).
Among all 200,000 compounds or so, about 240 (0.12%) were called active. Cut-off read from the data, not from the text of the source: active = inhibition above about 50%; inactive = the rest. The full list was thinned out, with actives kept by preference.

Tested on: glucose-6-phosphate dehydrogenase [Leuconostoc mesenteroides]
Test: bacterial G6PDH enzyme inhibition, coupled readout – biochemical, Leuconostoc mesenteroides enzyme, counter-screen for G6PDH-coupled screening assays (AID 1020)
Conditions: Purified L. mesenteroides G6PDH, diaphorase/resazurin coupled fluorescence, 45 min; at 5 µM; hits give high values

Structure (SMILES) | inhibition
Cc1ccc(-c2cc(N)on2)cc1 | 4.2% (inactive)
CN1CCN(CC#CCC2(O)c3ccccc3-c3ccccc32)CC1 | 4.1% (inactive)
C=CCn1c(CCNC(=O)c2ccccc2F)nnc1SCC(=O)Nc1ccc(OC)cc1 | 0.9% (inactive)
CCOc1ccccc1N1CCN(C(=O)COc2ccc3c(C)cc(=O)oc3c2)CC1 | 1.2% (inactive)
CC(/C=C/c1ccccc1)=N\NC(=O)C1CC1(C)c1ccccc1 (stereo not given) | 5.3% (inactive)
CCNC(=S)N(CCc1c(C)[nH]c2ccc(C)cc12)Cc1ccco1 | 13.2% (inactive)
CC1CCCCN1C(=S)NCc1ccccc1 (stereo not given) | -13% (inactive)
O=C(NCCN1CCOCC1)c1c(F)c(F)c(F)c(F)c1F | -12.4% (inactive)
O=[N+]([O-])c1ccc(NCCCO)c(C(F)(F)F)c1 | 1.5% (inactive)
CCN1CCN(C(=O)c2ccc(CN(c3ccc(C)c(C)c3)S(C)(=O)=O)cc2)CC1 | 4.1% (inactive)
Cc1cccc(OCCC(=O)Nc2cc(S(=O)(=O)N3CCCCC3)ccc2N2CCOCC2)c1 | 5.4% (inactive)
CC(C)CNC(=S)NC(=O)c1ccc(Cl)cc1 | 4.7% (inactive)
CCCCn1c(O)c(N=NC(=O)Cn2c(C(F)(F)F)nc3ccccc32)c2ccccc21 | 7.1% (inactive)
Cc1ccc(S(=O)(=O)N(CC(=O)Nc2cccc([N+](=O)[O-])c2)Cc2ccc(Cl)cc2)cc1 | -21.7% (inactive)
COC(=O)c1ccc(NC(=S)NN2CCOCC2)cc1 | -2.2% (inactive)
O=C1CSC(=S)N1/N=C/c1ccc(O)c([N+](=O)[O-])c1 | 5.2% (inactive)
O=C(NC1CCCC1)C(NS(=O)(=O)c1ccc(Br)s1)c1ccccc1 (stereo not given) | 15.8% (inactive)
Cc1ccc(C(=O)N2CC(=O)Nc3ccccc32)o1 | 2.3% (inactive)
Cc1cc(NS(=O)(=O)c2ccc(NC(=S)NC(=O)c3ccc(F)cc3Cl)cc2)no1 | 7.4% (inactive)
O=C(Nc1ccc(-c2ccc3nncn3n2)cc1)C1CCCCC1 | 3.6% (inactive)
Cc1nnnn1/C(=C\c1ccccc1)C(=O)OCC(=O)N1CC2(C)CC1CC(C)(C)C2 (stereo not given) | -6.6% (inactive)
NS(=O)(=O)c1ccc(NC(=O)COC(=O)C2(c3ccc(F)cc3)CCCC2)cc1 | 16.5% (inactive)
Cc1nc(N)c(Br)c(C)c1Br | 4% (inactive)
O=C(c1ccccc1-c1ccccc1)N1CCOCC1 | 1.2% (inactive)

Structure (SMILES) | inhibition
CCC(=O)Nc1sc(C(=O)Nc2ccccc2)c(C)c1C(=O)OC | 7.8% (inactive)
COc1ccccc1CNC(=O)C1Cc2ccccc2C(=O)O1 (stereo not given) | 14.2% (inactive)
Cc1nn(-c2ccccc2)c(C)c1/C=N/NC(=O)CSc1nc2ccccc2c(=O)n1-c1ccccc1 | -5.5% (inactive)
O=C1Nc2ccc([N+](=O)[O-])cc2C1=Nc1cccc(CO)c1 | 46.7% (inactive)
CC(C)(C)NC(=O)CN(C(=O)c1csnn1)c1ccccc1-c1ccccc1 | 9.8% (inactive)
COc1ccc(C(=O)C2CCCN(C(=O)c3cc4nc(C)cc(C)n4n3)C2)cc1F (stereo not given) | 0.8% (inactive)
O=c1[nH]c2ccccc2n2c(-c3ccccc3)nnc12 | 50% (active)
S=c1[nH]nc(-c2ccco2)n1/N=C/c1ccc(Br)s1 | 8.8% (inactive)
CC[N+]1(CC)CC2=Cc3ccccc3CC2C1 (stereo not given) | 0.9% (inactive)
CSc1ccc(CNCCN2CCOCC2)cc1 | 11% (inactive)
CC1(C)C2CC=C(/C=N/NC(=O)c3ccc(Cl)cc3)C1C2 (stereo not given) | 6.3% (inactive)
COC(=O)C1=NNC2(c3ccc(C)cc3)C(=O)N(c3cccc(C)c3C)C(=O)C12 (stereo not given) | 5.9% (inactive)
COC(=O)CC(=O)N1CCN(c2ccc(Cl)c(Cl)c2)CC1 | -3.9% (inactive)
CCOC(=O)c1c(C)[nH]c(C2=NNC(=NC(C)COC)SC2)c1C (stereo not given) | -0.8% (inactive)
Nc1ncnc(Nc2cccc(Cl)c2Cl)n1 | 15% (inactive)
Cc1ccc2cc(C)c(N3CCC(C)CC3)nc2c1 | 12.3% (inactive)
COc1cc(C(=O)NCc2ccc(-n3cccc3)cc2)cc(OC)c1OC | 12.2% (inactive)
ClC1(Cl)CC1CSc1ncn[nH]1 (stereo not given) | 10.4% (inactive)
COc1ccc(C)cc1NC(=O)C(OC(=O)c1cccc(S(=O)(=O)N(C)c2ccccc2)c1)c1ccccc1 (stereo not given) | 0.4% (inactive)
CCOC(=O)c1ccc[n+](CC(=O)Nc2ccccc2OC(F)F)c1 | 6.3% (inactive)
Clc1ccc2nc(CSc3ccccc3)cn2c1 | 5% (inactive)
CSc1c(SCc2ccccc2)cnn(Cc2ccccc2)c1=O | 5.1% (inactive)
Cc1ccnc2nc(C(=O)Nc3nnc(-c4ccccc4)o3)nn12 | 4.6% (inactive)
O=C(COC(=O)c1cnccn1)Nc1cccc2ccccc12 | 4.3% (inactive)

Structure (SMILES) | inhibition
O=C(N/N=C/c1ccc(OCc2ccccc2)cc1)c1ccc(O)cc1 | 4.1% (inactive)
CC(C)N1C(=O)N(c2ccccc2)C(C)(O)CC1(C)C (stereo not given) | 5.1% (inactive)
CCOc1ccccc1NC(=O)C1CCCN(C(=O)Nc2ccccc2)C1 (stereo not given) | 4.5% (inactive)
CCOc1cc(C(=O)OCC(=O)Nc2cccc(C)c2)ccc1OCC(=O)N1CCOCC1 | -19.1% (inactive)
Cc1cccc(-c2nc3ccccc3c(=O)n2NC(=O)Cc2ccc(Cl)cc2)c1 | 12.9% (inactive)
Cc1[nH]c2ccccc2c1-c1ccc(Cl)nn1 | 6.2% (inactive)
COCC(C)n1c(C)cc(C(=O)CSc2cc(C)c3ccccc3n2)c1C (stereo not given) | -2.6% (inactive)
Cc1cc(C)cc(C(=O)N2CCN=C2SCc2ccc([N+](=O)[O-])cc2)c1 | -0.2% (inactive)
CCC1(CC)NC(=O)N(Cc2nc3ccccc3s2)C1=O | 10.3% (inactive)
O=C(COC(=O)C1CC2C=CC1C2)Nc1ccccc1 (stereo not given) | 5.8% (inactive)
CCOC(=O)C1CN(S(=O)(=O)c2ccc(F)cc2)C1 | 4.5% (inactive)
CCOC(=O)C(C)Oc1cccc2c(=O)n(CC(=O)NCCc3ccc(OC)c(OC)c3)ccc12 (stereo not given) | 12.1% (inactive)
Cc1ccc(NC(=O)OCCNC(=O)c2ccncc2)cc1 | 7.9% (inactive)
COc1ccc2c(c1)c(=O)c(C(=O)c1ccc(Cl)cc1)cn2CC(=O)Nc1ccc(F)cc1 | -1.7% (inactive)
CCOC(=O)CNC(=O)/C=C/c1c(Cl)cccc1Cl | 1.5% (inactive)
CC(O)c1cccc(NC(=O)Cc2cccc3ccccc23)c1 (stereo not given) | 0.6% (inactive)
O=[N+]([O-])c1cccc(-c2nnc3c4ccccc4c4ccccc4n23)c1 | 9.1% (inactive)
Cc1ccc(C(=O)NC(=S)NCc2cccnc2)cc1 | -1.6% (inactive)
Cc1ccc(-c2nc(C)sc2CC(=O)OCC(=O)Nc2c(F)cccc2F)cc1 | -6.1% (inactive)
O=C(COC(=O)c1cc2c(s1)CCCC2)NCc1ccccc1Cl | -30.3% (inactive)
CC(=O)Oc1c(C(=O)c2nnc(C)o2)c(=O)n(Cc2ccccc2)c2ccccc12 | 2.5% (inactive)
O=C(N/N=C/c1ccco1)c1ccc(C(=O)N/N=C/c2ccco2)o1 | 2.5% (inactive)
CC(=O)N1c2ccccc2N(Cc2ccc([N+](=O)[O-])cc2)C(=O)C1(C)C | 4.5% (inactive)
CCO[C@H]1OC(C(=O)N2CCOCC2)=C[C@@H](c2ccc3c(c2)OCO3)[C@@H]1CCCO | 9.9% (inactive)

Structure (SMILES) | inhibition
CCCN(CCC)CCCNC(=O)CNC(=O)c1nn(-c2ccc(OC)cc2)c(=O)c2ccccc12 | 6% (inactive)
CCNC(=O)c1ccc(OCC(=O)Nc2ccc(F)cc2)c(OC)c1 | 0% (inactive)
Cc1csc(Nc2ccc(Cl)cc2)[n+]1-c1ccc(Cl)cc1 | -4% (inactive)
CC(=O)Nc1ccc(S(=O)(=O)N(CCc2ccccc2)CC(=O)N/N=C/c2ccc(C(=O)O)cc2)cc1 | 6.2% (inactive)
O=C(Nc1ccc(N2CCN(C(=O)c3cccs3)CC2)cc1)c1cccnc1Cl | 5.3% (inactive)
Cc1cc(/C=N/NC(=O)c2cccnc2)c(C)n1CC(C)C | 2.9% (inactive)
O=C(CC1NCCNC1=O)Nc1cc(Cl)cc(Cl)c1 (stereo not given) | -3.6% (inactive)
OCCC1CN(Cc2cccn2-c2nccs2)CCN1CCc1ccccc1 (stereo not given) | 12.9% (inactive)
CCOC(=O)c1c(C)[nH]c2c1-c1ccccc1C(=O)C2=O | 55.3% (active)
Cc1nc2ccc(NC(=S)N3CCC(C)CC3)cc2nc1C | 29.3% (inactive)
CCOc1ccc(C(=O)Nc2cccc(-c3ccc4nncn4n3)c2)cc1 | 2.6% (inactive)
CCc1ccc(N2CC(O)=C(c3nc4ccccc4c(=O)[nH]3)C2=N)cc1 | 16.2% (inactive)
COC(=O)c1ccc(NC(=O)CSc2nncc3ccc(OC)c(OC)c23)cc1 | 2.5% (inactive)
COC(=O)c1nc(NC(=O)c2ccc(F)cc2)n[nH]1 | -4.4% (inactive)
CC1(C)CC(=O)C2=C(C1)Nc1cc(C(=O)c3ccccc3)ccc1NC2c1ccccn1 (stereo not given) | 8.9% (inactive)
COC(=O)Cc1ccc(NC(=S)NCc2ccccc2)cc1 | 12.1% (inactive)
Cc1onc(-c2ccccc2)c1C(=O)N1CCOCC1 | 17.6% (inactive)
CCOC(=O)/C(N=Nc1cc(C(=O)O)cc(C(=O)O)c1)=C(\O)CCl | -9.1% (inactive)
CC(=O)Oc1cc2c(C(=O)NCCN3CCOCC3)c(C)oc2c2ccccc12 | 51% (active)
CCC(C)NCC(=O)Nc1ccc([N+](=O)[O-])cc1C(=O)Nc1ccccc1F (stereo not given) | 4.8% (inactive)
Cc1nc2sc(C(c3ccco3)N3CCOCC3)c(O)n2n1 (stereo not given) | -0.1% (inactive)
NC1=NN(c2cccc(C(=O)O)c2)C(=O)C1 | 19.2% (inactive)
C=CCn1c(CCNC(=O)c2cccs2)n[nH]c1=S | 10.1% (inactive)
